Data on 23 molecules can be found in PubChem BioAssay (Tox21).

Test [1] is described as follows: qHTS assay to identify small molecule antagonists of the thyroid receptor (TR) signaling pathway - cell viability counter screen (AID 743064). Further: nearly all actives have a fitted effect of over 50% in size. Further: potency means the concentration at half of the fitted maximal effect. Put shortly:
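CellTiter-Fluor readout, 30 min at 37 °C/5% CO2, following 23.5 h incubation of GH3.TRE-Luc cells with test compound and 1 nM T3 (final).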

A short description of test [2]: qHTS assay to identify small molecule antagonists of the thyroid receptor (TR) signaling pathway (AID 743065). Further: nearly all actives have a fitted effect of over 55% in size. Further: potency means the concentration at half of the fitted maximal effect. The method, boiled down:
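GH3.TRE-Luc rat pituitary cells (two TREs driving luciferase) were dosed with compound, then stimulated with 1 nM T3 (final) for 23.5 h at 37 C. ONE-Glo luminescence was the read-out, with CellTiter-Fluor fluorescence as the cytotoxicity counter-screen.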
In general terms: qHTS replaces the single test concentration by a dilution series.

Test [3] has as its system thyroid hormone receptor (rat, GH3 cells). Kind of test: qHTS assay to identify small molecule agonists of the thyroid receptor (TR) signaling pathway (AID 743066; calls by dose curve).
Test [4] addresses Estrogen receptor (Homo sapiens) (UniProt P03372). Kind of test: qHTS assay to identify small molecule antagonists of the estrogen receptor alpha (ER-alpha) signaling pathway (AID 743069; active means well fitted curve in the direction sought with a large enough effect in the signal ratio in the repeat runs, not every such curve was filed as active; the % refers to the signal ratio). Put shortly:
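Reporter cells (ER-alpha-bla, HEK293 background) are conditioned overnight in stripped-serum medium (2% charcoal-stripped FBS). Compound and 17beta-estradiol exposure runs 18 hr at 37C, 5% CO2.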

Test [5] in a line: qHTS assay to identify small molecule antagonists of the estrogen receptor alpha (ER-alpha) signaling pathway - cell viability counter screen (AID 743074; calls by dose curve;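 further: HEK293 cells carrying ER-alpha-UAS-bla reporter stimulated with 17beta-estradiol; nearly all actives have a fitted effect of over 45% in size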).
Test [6] has as its target Estrogen receptor (Homo sapiens) (UniProt P03372). Kind of test: qHTS assay to identify small molecule agonists of the estrogen receptor alpha (ER-alpha) signaling pathway (AID 743075; calls by dose curve;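 further: HEK293 GripTite cells with ER-alpha and UAS-driven beta-lactamase reporter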).
Test [7] has the same target. The test can be described thus: qHTS assay to identify small molecule agonists of the estrogen receptor alpha (ER-alpha) signaling pathway using the BG1 cell line (AID 743079). Further: nearly all actives have a fitted effect of over 20% in size. Further: potency means the concentration at half of the fitted maximal effect. Conditions: BG1Luc4E2 cells, ERE-luciferase agonist, 22 h.
The nature of test [8]: qHTS assay to identify small molecule antagonists of the estrogen receptor alpha (ER-alpha) signaling pathway using the BG1 cell line - cell viability counter screen (AID 743081).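 Further: compound given together with 17beta-estradiol as the ER stimulus; nearly all actives have a fitted effect of over 45% in size.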
The nature of test [9]: qHTS assay to identify small molecule antagonists of the estrogen receptor alpha (ER-alpha) signaling pathway using the BG1 cell line (AID 743080; calls by dose curve;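 further: BG1 cells stimulated with 17beta-estradiol alongside compound; nearly all actives have a fitted effect of over 25% in size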). The method, boiled down: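 Luciferase inhibition measured with ONE-Glo after 30 min at RT in BG1Luc4E2 cells given test compounds and 17beta-estradiol for 21.5 h at 37 C; CellTiter-Fluor viability read in the same wells beforehand.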

The target in a further test is Aromatase (Homo sapiens) (UniProt P11511). Kind of test: qHTS assay to identify aromatase inhibitors (AID 743083). Further: nearly all actives have a fitted effect of over 55% in size.

Values joined by “and” are separate entries in the source; they are usually repeats but may differ in a detail not shown here. Equal values may be shown once. Inconclusive results are not listed. A number with no mark means an inactive call. Active and inactive are the calls of the source. Unless noted, the call rests on the fitted dose curve; in most records, active means well fitted curve in the direction sought with a large enough effect in the repeat runs; inconclusive means weak or mixed curves; inactive means no such curve, though single readings can be large; an effect the other way counts as inactive or inconclusive.
On the % scale 0 is the no-effect control and ±100 the full control effect.

Chain of Estrogen receptor (Homo sapiens) (P03372 whole entry, looked up): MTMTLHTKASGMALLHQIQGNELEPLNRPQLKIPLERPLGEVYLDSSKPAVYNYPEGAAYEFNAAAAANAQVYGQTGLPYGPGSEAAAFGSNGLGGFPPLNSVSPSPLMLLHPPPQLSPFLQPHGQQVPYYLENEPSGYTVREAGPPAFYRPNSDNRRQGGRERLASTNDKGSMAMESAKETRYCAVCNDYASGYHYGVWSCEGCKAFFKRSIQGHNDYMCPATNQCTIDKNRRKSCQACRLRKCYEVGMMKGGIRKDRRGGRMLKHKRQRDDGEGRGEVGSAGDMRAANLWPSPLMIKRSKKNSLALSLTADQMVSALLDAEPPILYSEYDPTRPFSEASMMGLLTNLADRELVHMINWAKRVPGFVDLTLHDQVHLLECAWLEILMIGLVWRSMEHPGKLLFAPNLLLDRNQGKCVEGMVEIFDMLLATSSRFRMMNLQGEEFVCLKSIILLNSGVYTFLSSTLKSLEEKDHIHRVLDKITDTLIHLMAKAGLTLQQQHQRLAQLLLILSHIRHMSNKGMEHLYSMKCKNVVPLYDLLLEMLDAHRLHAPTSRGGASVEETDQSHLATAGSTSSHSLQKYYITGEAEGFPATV
Chain of Aromatase (Homo sapiens) (P11511 whole entry, looked up): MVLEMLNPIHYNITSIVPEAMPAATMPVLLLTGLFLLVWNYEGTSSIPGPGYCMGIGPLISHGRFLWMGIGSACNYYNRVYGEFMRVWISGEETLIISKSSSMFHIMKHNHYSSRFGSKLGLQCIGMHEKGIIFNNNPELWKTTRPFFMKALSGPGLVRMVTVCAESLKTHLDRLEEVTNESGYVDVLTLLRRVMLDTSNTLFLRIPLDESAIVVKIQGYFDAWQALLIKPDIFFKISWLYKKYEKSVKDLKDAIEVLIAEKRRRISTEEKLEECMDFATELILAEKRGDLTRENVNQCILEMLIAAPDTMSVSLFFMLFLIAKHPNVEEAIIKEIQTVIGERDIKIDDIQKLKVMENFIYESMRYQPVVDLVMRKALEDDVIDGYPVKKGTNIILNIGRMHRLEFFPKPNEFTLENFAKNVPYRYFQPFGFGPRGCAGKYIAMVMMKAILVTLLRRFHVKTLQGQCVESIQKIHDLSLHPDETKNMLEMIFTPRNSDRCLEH

Regarding `COc1cc(CCN)cc(OC)c1OC`, the Potency result in test [1], in test [2], in test [3], in test [4], in [5] and in test [6] was “inactive” in each case. In addition, the Potency result in test [8] is “inactive”. Besides, in test [7] (at 95 µM (top of the series)), the activation is -6.66%.

Regarding `COc1cccc([C@@]2(O)CCCC[C@@H]2CN(C)C)c1`, the Potency result in test [1], in test [2], in [3], in test [4], in [5] and in test [6] was “inactive” each time. The Potency entry (in test [9]; in test [8]; in the test with Aromatase (Homo sapiens)) was “inactive” throughout. Besides, the activation in test [7] (at 70.3 µM (top of the series)) was 7.73%.

For the molecule `CCN[C@@H](C)Cc1ccccc1`, the Potency result in test [1], in [2], in [3], in [4], in test [5] and in test [6] was “inactive” throughout. For the same molecule, the Potency result (in test [8]; in the test with Aromatase (Homo sapiens)) was “inactive” throughout. Further, in test [7] (at 95 µM (top of the series)), the activation was 0.895%.

In the case of `COc1ccc(CN2CCNCC2)c(OC)c1OC`, the Potency entry in [1], in [2], in test [3], in test [4], in [5] and in test [6] was “inactive” in each case. Further, the Potency entry (in [9]; in test [8]; in the test with Aromatase (Homo sapiens)) was “inactive” each time. Also, the activation in [7] (at 32.5 µM (top of the series)) was 3.39%.

In the case of `CCCN1CCC[C@@H]2Cc3nc(N)ncc3C[C@H]21`, the Potency entry in test [1], in [2], in test [3], in test [4], in test [5] and in test [6] was “inactive” in each case. For the same molecule, the Potency entry (in test [9]; in [8]; in the test with Aromatase (Homo sapiens)) was “inactive” in each case. Moreover, in [7] (at 70.3 µM (top of the series)), the activation was -11.9%.

`O=c1[nH]oc2c1CCNC2`: the Potency result in test [1], in test [2], in test [3], in test [4], in test [5] and in [6] was “inactive” in each case. Besides, the Potency result (in test [9]; in test [8]; in the test with Aromatase (Homo sapiens)) was “inactive” in each case. Also, the activation in test [7] (at 70.3 µM (top of the series)) was -5.36%.

Regarding `CS(=O)(=O)c1ccc(C(=O)C2C(=O)CCCC2=O)c(Cl)c1COCC(F)(F)F`, the Potency entry in test [1], in [2], in [3], in [4], in [5] and in test [6] was “inactive” each time. The Potency entry (in test [9]; in test [8]; with Aromatase (Homo sapiens)) was “inactive” each time. In addition, the activation in test [7] (at 70.3 µM (top of the series)) was 14.7%.

For `ClCOCCl`, the Potency entry in [1], in test [2], in test [3], in test [4], in test [5] and in test [6] was “inactive” throughout. Also, the Potency entry (in test [9]; in test [8]; with Aromatase (Homo sapiens)) was “inactive” each time. In addition, the Potency in test [7] was 61.4 µM (active).

For the molecule `BrCc1ccc(Br)cc1`, the Potency entry in test [1], in test [2], in test [3], in test [4], in [5] and in test [6] was “inactive” throughout. Moreover, the Potency entry (in test [9]; in test [8]; in the test with Aromatase (Homo sapiens)) was “inactive” throughout. In addition, in test [7] (at 70.3 µM (top of the series)), the activation is -9.06%.

Consider `CN=CNc1ccc(C)cc1C`, for which the Potency result in test [1], in [2], in test [3], in test [4], in [5] and in [6] was “inactive” throughout. Moreover, the Potency result (in [9]; in test [8]; with Aromatase (Homo sapiens)) was “inactive” each time. In addition, the activation in [7] (at 70.3 µM (top of the series)) was 15.7%.

As to `ClC1=C(Cl)C2(Cl)C(CBr)CC1(Cl)C2(Cl)Cl` (stereo not given), the Potency was 26.6 µM (active) and 48.6 µM (active) in test [1]; 26.6 µM (active) and 43.3 µM (active) in [2]. The Potency result in [3], in [4], in test [5], in [6], in test [9] and in test [8] was “inactive” each time. For the same molecule, in the test with Aromatase (Homo sapiens), the Potency entry was “inactive”. In [7] (at 70.3 µM (top of the series)), the activation is -8.81% and -11.5%.

For `C=CC1(C)OC(=O)N(c2cc(Cl)cc(Cl)c2)C1=O` (stereo not given), the Potency result in test [1], in [2], in [3], in test [4], in [5] and in test [6] was “inactive” in each case. Besides, the Potency result (in [9]; in test [8]; with Aromatase (Homo sapiens)) was “inactive” throughout. Also, in [7] (at 70.3 µM (top of the series)), the activation is -20.8% and -18.1%.

`CS(=O)(=O)Cl`: the Potency result in test [1], in test [2], in test [3], in test [4], in test [5] and in [6] was “inactive” in each case. For the same molecule, the Potency entry (in [9]; in test [8]; with Aromatase (Homo sapiens)) was “inactive” each time. Further, the activation in [7] (at 95 µM (top of the series)) was 7.45%.

In the case of `C[C@H](N)C(=O)c1ccccc1`, the Potency result in test [1], in test [2], in test [3], in [4], in test [5] and in [6] was “inactive” throughout. Moreover, the Potency result (in test [8]; with Aromatase (Homo sapiens)) was “inactive” each time. Further, the figures for the activation in test [7] (at 70.3 µM (top of the series)) and in test [7] (at 95 µM (top of the series)) were -5.09% and 4.39%, respectively.

As to `ClC(Cl)(Cl)Cl`, the Potency result in [1], in [2], in [3], in [4], in test [5] and in [6] was “inactive” throughout. Besides, the Potency result (in test [9]; in test [8]; with Aromatase (Homo sapiens)) was “inactive” in each case. In addition, in [7] (at 70.3 µM (top of the series)), the activation was 2.38% and 2.1%.

Regarding `[O-][Br+2]([O-])O`, the Potency entry in [1], in test [2], in [3], in test [4], in test [5] and in [6] was “inactive” each time. Further, the Potency entry (in [9]; in test [8]; with Aromatase (Homo sapiens)) was “inactive” in each case. The activation in test [7] (at 70.3 µM (top of the series)) is 1.35%.

Turning to `O=P(O)(O)c1ccccc1`, the Potency entry in test [1], in test [2], in test [3], in [4], in test [5] and in test [6] was “inactive” each time. The Potency result (in [9]; in test [8]; with Aromatase (Homo sapiens)) was “inactive” in each case. Besides, the activation in test [7] (at 70.3 µM (top of the series)) is 0.284%.

With `C=C1C[C@@H]2[C@H](CC[C@]3(C)C(=O)CC[C@@H]23)[C@@]2(C)C=CC(=O)C=C12`, the Potency result in test [1] is “inactive”.

Regarding `CC(C)c1ccc(O)cc1`, the Potency entry (in test [1]; in [2]; in test [3]; in test [5]; in test [8]; with Aromatase (Homo sapiens)) was “inactive” each time.

For `CCOC(=O)COc1ccc(Cl)cc1Cl`, the Potency entry in [1], in [2], in test [3], in test [5] and in test [8] was “inactive” in each case.

Regarding `CCOP(=S)(OCC)SCCl`, the Potency entry in test [1], in [2], in test [3], in [4], in test [6] and in test [9] was “inactive” throughout. The Potency result in test [8] was “inactive”. Further, the activation in test [7] (at 70.3 µM (top of the series)) was 9.52%.

Turning to `CCSC(=O)Cl`, the Potency result in [1], in test [2], in test [3], in test [4], in test [5] and in test [6] was “inactive” in each case. In addition, the Potency result (in test [9]; in test [8]; in the test with Aromatase (Homo sapiens)) was “inactive” each time.

For `CCOC(=O)NC(C)(C)Cc1ccc(Cl)cc1`, the Potency result in test [1], in [2], in test [3], in test [4], in test [6] and in test [9] was “inactive” throughout. Also, the Potency result (in [8]; in the test with Aromatase (Homo sapiens)) was “inactive” throughout. Further, the activation in test [7] (at 70.3 µM (top of the series)) was 6.17%.
